A selection: hits, their analogues and other compounds. The true share with any hit is near 4%.
HIF-2a block: inhibitors of HIF-2a; inhibition, % at 18.8 µM; 0.72% of 360,000 active; 786-0 RCC cells HIF-2a reporter, luciferase luminescence, overnight;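 active = inhibition of the luminescence signal of 40% or more relative to plate controls, in a single-dose primary screen at 18.75 µM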
Peg3 promoter: Peg3 promoter activity inhibition | HeLa PEG-Prom luciferase reporter, luminescence, overnight | AID 588405 | inhibition, % at 20 µM | 1.7% of 360,000 active;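 active = inhibition of at least 50% at 20 µM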
CF NFkB inh: blocks PAF-induced NF-kB reporter in cystic fibrosis cells; KKLEB NF-kB-GFP reporter, GFP fluorescence overnight; inhibition, % at 5 µM; 0.86% of 360,000 active; AID 588850;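 active = at least 50% inhibition at 5 µM, scaled per plate between neutral and stimulator controls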;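 also: PAF is a Pseudomonas aeruginosa culture filtrate used as stimulus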
KKLEB tox: counter-screen for CF NF-kB inhibitors: cytotoxicity; KKLEB CF airway cells viability, ATPlite luminescence, overnight; hits give low values; cells stimulated with P. aeruginosa culture filtrate; activity change (cytotoxicity), % at 5 µM; 0.36% of 360,000 active; AID 602141;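 active = corrected activity change at or below -50% at 5 µM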
TWEAK Fn14 block: blocks TWEAK-Fn14 interaction in a reporter cell assay; TWEAK-stimulated Fn14 reporter cells, luciferase luminescence, 8 h; inhibition, % at 10 µM; 2% of 360,000 active; in the data active = inhibition above about 50%
TROY NFkB inh: TROY signaling inhibition; Q293 LMP1-TROYcd NF-kB luciferase reporter, 4 h; inhibition, % at 10 µM; 0.98% of 360,000 active;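 active = compounds whose plate-normalised and pattern-corrected inhibition of the luciferase reporter signal at the single screening dose is 50% or more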
Mdm2-MdmX confirm: Mdm2/MdmX (human) interaction inhibition, confirmed. shares compounds with HIF-2a block. inhibition, % at 8 µM. AID 504601. SaOS-2 split-luciferase Mdm2/MdmX complementation, luminescence. 99% of 740 active;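 active = mean inhibition of the luminescence signal across two replicates at or above 26 percent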
Target sequence (O15151 whole entry, looked up): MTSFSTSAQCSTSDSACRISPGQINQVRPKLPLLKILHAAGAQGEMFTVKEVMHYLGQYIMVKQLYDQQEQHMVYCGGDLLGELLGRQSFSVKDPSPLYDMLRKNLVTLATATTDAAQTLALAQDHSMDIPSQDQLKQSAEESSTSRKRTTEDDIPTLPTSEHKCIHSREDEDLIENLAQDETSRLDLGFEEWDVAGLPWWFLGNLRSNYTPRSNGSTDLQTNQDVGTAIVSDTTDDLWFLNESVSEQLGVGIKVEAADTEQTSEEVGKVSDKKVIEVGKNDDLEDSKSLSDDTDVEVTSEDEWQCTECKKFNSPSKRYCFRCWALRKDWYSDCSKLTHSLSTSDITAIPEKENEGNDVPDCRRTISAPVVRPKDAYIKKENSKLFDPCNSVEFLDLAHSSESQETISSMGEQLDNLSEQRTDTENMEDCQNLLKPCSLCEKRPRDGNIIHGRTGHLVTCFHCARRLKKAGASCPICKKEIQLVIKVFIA
Target sequence (Q00987 whole entry, looked up): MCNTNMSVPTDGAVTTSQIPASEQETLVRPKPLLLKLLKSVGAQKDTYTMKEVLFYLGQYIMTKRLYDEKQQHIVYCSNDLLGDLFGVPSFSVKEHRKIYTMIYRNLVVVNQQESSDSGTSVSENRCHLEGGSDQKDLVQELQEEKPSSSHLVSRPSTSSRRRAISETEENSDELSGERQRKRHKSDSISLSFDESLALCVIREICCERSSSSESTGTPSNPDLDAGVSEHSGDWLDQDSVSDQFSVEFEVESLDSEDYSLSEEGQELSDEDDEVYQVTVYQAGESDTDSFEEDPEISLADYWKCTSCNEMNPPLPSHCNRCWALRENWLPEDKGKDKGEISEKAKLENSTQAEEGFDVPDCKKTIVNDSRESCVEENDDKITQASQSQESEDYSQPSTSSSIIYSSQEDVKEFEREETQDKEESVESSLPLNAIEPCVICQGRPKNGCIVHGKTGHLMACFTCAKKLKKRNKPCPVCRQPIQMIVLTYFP
HIF-2a inh conf: HIF-2a inhibition, single concentration confirmation; inhibition, % at 18.8 µM; 56% of 1,800 active; 786-0 RCC cells, HIF-2a luciferase reporter luminescence, overnight; shares compounds with HIF-2a block;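 active = mean inhibition across four replicates of at least 40 percent at the single tested concentration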
HIF-1a cs: inhibits HIF-1a reporter, a counter-screen for HIF-2a inhibitors; shares compounds with HIF-2a block; MiaPaCa-2 HIF-1a luciferase reporter, desferoxamine, overnight; inhibition, % at 18.8 µM; 72% of 1,800 active;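 active = mean inhibition of the reporter signal across four replicates at the single tested dose of 50% or more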
Large screens that a line does not name were inactive (follow-up assays come after a bar, where shown).

COCCCNC(=O)COc1ccc(-c2nccc(-c3ccccn3)n2)cc1	HIF-2a block 40 | HIF-2a inh conf inactive | HIF-1a cs inactive
Cc1ccc(-n2ncc(Br)c(Br)c2=O)cc1	HIF-2a block 92, Peg3 promoter 102, CF NFkB inh 69, TWEAK Fn14 block 78, TROY NFkB inh 69 | HIF-2a inh conf 99 | HIF-1a cs 102
COc1ccccc1NC(=O)c1coc(=O)c(Br)c1	none
CCOc1ccccc1-c1nc(CN2CCCC2c2nccs2)c(C)o1 (configuration not stated)	none
CC(C)(C)N(Cc1ccc2c(c1)OCO2)C(=O)/C=C\S(=O)c1ccccc1 (configuration not stated)	HIF-2a block 69, Peg3 promoter 99, TWEAK Fn14 block 88 | HIF-2a inh conf 54 | HIF-1a cs 80
C=C(C(=O)c1ccccc1)C(CC(=O)c1ccccc1)c1ccccc1 (configuration not stated)	HIF-2a block 95, Peg3 promoter 100, CF NFkB inh 52, KKLEB tox -55, TWEAK Fn14 block 71 | Mdm2-MdmX confirm 102 | HIF-2a inh conf 57 | HIF-1a cs 103
COc1ccc(S(=O)(=O)N2CCN(CC(=O)Nc3ccc(F)c(F)c3)CC2)cc1	none
Cn1c(CNc2nc(-c3ccccc3)cs2)nnc1SCC(=O)N1CCc2ccccc21	none
COc1ccc(OC)c(CC(=O)Nc2ccc3c(c2)CCC3)c1	none
CC(=O)N/N=C\c1cccc(OC/C=C/c2ccccc2)c1	HIF-2a block 48 | HIF-2a inh conf 56 | HIF-1a cs inactive
Nc1cc(OC(=O)c2ccc(F)cc2)nn1S(=O)(=O)c1ccccc1	HIF-2a block 53 | HIF-2a inh conf inactive | HIF-1a cs inactive
CCc1c(C)nc2c(-c3ccccc3OC)c(C)[nH]n2c1=O	none
Cc1ccc(F)c([C@H]2[C@H]3C=CC[C@@H](C)[C@@H]3C(=O)N2Cc2ccccc2)c1	HIF-2a block 42 | HIF-2a inh conf inactive | HIF-1a cs inactive
Clc1ccc(C2Nc3cccc4cccc(c34)N2)c(Cl)c1	none
CC1(C)CC[C@]2(C(=O)O[C@@H]3O[C@H](CO)[C@@H](O)[C@H](O)[C@H]3O)CC[C@]3(C)C(=CCC4[C@@]5(C)CC[C@H](O[C@@H]6O[C@H](C(=O)O)[C@@H](O[C@H]7OC[C@@H](O)[C@@H](O)[C@@H]7O)[C@H](O)[C@H]6O)C(C)(C)C5CC[C@]43C)[C@@H]2C1 (some centres not stated)	none
CCCCNC(=O)CC(NS(=O)(=O)c1ccc(C)cc1)c1ccco1 (configuration not stated)	none
COc1cc(OC)cc(-c2cc3nc(C)c(CCC(=O)NCc4ccccc4)c(C)n3n2)c1	HIF-2a block 69.4, TWEAK Fn14 block 66.2 | HIF-2a inh conf 78.7 | HIF-1a cs 86.9
Cn1cnc([N+](=O)[O-])c1Sc1nc2ccccc2[nH]1	none
CC(C)(C)N(Cc1nc(-c2ccccc2)no1)C(=O)c1ccc2c(c1)OCO2	none
COc1ccc(CN(CCC(c2ccccc2)c2ccc(OC(C)C)cc2)C(=O)CCl)cc1OC (configuration not stated)	HIF-2a block 96, Peg3 promoter 106, CF NFkB inh 81, KKLEB tox -85 | Mdm2-MdmX confirm 103
Cc1cccc(CS(=O)(=O)c2ncc(Cl)c(C(=O)NCc3ccc4c(c3)OCO4)n2)c1	HIF-2a block 62.3, Peg3 promoter 103.5, CF NFkB inh 88.8, TWEAK Fn14 block 89.1, TROY NFkB inh 69.3 | HIF-2a inh conf 49.0 | HIF-1a cs inactive
CC(=O)Nc1nc(-c2ccc3c(c2)CC(C)N3C(=O)C2CC2)c(C)s1 (configuration not stated)	none | Mdm2-MdmX confirm 99
CC1Cc2ccccc2N1S(=O)(=O)c1cccc(C(=O)N2CCN(c3ncccn3)CC2)c1 (configuration not stated)	none | Mdm2-MdmX confirm 100
Cc1ccc(C2=NN(C(=O)CCl)C(c3cccs3)C2)o1 (configuration not stated)	HIF-2a block 84, Peg3 promoter 60 | Mdm2-MdmX confirm 101 | HIF-2a inh conf inactive | HIF-1a cs 51
O=C(Nc1ccn(Cc2ccccc2)n1)c1cccc(Cn2cc([N+](=O)[O-])cn2)c1	none
O=C(NCCc1ccc(Cl)cc1)c1nnc(Cc2ccc(Cl)cc2)o1	none
CCN1CCc2nc3ccccc3c(C(=O)Nc3ccc(NC(C)=O)cc3)c2C1	none
C=CCn1cccc(/C=C/C(=O)c2ccc(C(C)(C)C)cc2)c1=S	HIF-2a block 70.5, Peg3 promoter 102.0, KKLEB tox -52.5 | HIF-2a inh conf 60.8 | HIF-1a cs 105.2
COc1cccc(-c2cc(NC=O)c3ncc(-c4ccc(OC)c(OC)c4)n3c2)c1	none
CN(C)CCCN(C(=O)COc1ccc(Cl)cc1)c1nc2cc3c(cc2s1)OCCO3	none
O=S1(=O)Nc2c(ccc3cccnc23)-c2ccccc21	Peg3 promoter 111, CF NFkB inh 52, TWEAK Fn14 block 105, TROY NFkB inh 71 | Mdm2-MdmX confirm 103
Cc1ccc(C)c(-n2nnnc2Sc2nnnn2-c2ccccc2)c1	Peg3 promoter 95.8, CF NFkB inh 92.0, KKLEB tox -68.3, TWEAK Fn14 block 101.1, TROY NFkB inh 53.1 | Mdm2-MdmX confirm 103.2
Cc1nc2cc(NC(=O)c3ccc([N+](=O)[O-])s3)ccc2s1	HIF-2a block 67.2 | HIF-2a inh conf 74.5 | HIF-1a cs 93.2
O[C@@H]1[C@@H](O)C=C2CCN3Cc4cc5c(cc4[C@H]1C23)OCO5 (some centres not stated)	HIF-2a block 51, Peg3 promoter 63, CF NFkB inh 57, TWEAK Fn14 block 75, TROY NFkB inh 68 | HIF-2a inh conf 40 | HIF-1a cs 103
Cc1ccc(-c2csc3ncnc(Sc4nnc(CN5CCCCCC5=O)o4)c23)cc1	HIF-2a block 94.3, Peg3 promoter 106.2, CF NFkB inh 93.3, TWEAK Fn14 block 84.8 | HIF-2a inh conf 99.5 | HIF-1a cs 103.5
COC(=O)[C@@]1(C)[C@H]2C(=O)N(Cc3ccccc3)C(=O)[C@H]2[C@H]2CN=C(SCc3ccc(Cl)cc3)N21	none | Mdm2-MdmX confirm 102.7
Cc1ccc2c(c1)c1ccc3c(c1n2C)C(=O)C=CC3=O	HIF-2a block 79, Peg3 promoter 107 | Mdm2-MdmX confirm 102
CC(=O)Nc1ccc(NC(=O)c2sc3nc4n(c(=O)c3c2C)CCCCC4)cc1	HIF-2a block 80 | HIF-2a inh conf 90 | HIF-1a cs 90
CCOC(=O)c1cc(-c2csc(-c3ccc(C(C)(C)C)cc3)n2)on1	HIF-2a block 57.0 | HIF-2a inh conf 57.9 | HIF-1a cs inactive
Cc1ccc2nc(N(CCCN(C)C)C(=O)c3ccc(S(=O)(=O)N4CCc5ccccc5C4)cc3)sc2c1	HIF-2a block 88, Peg3 promoter 101 | HIF-2a inh conf 43 | HIF-1a cs 99

Source: PubChem BioAssay
